Test results: PubChem BioAssay (NCATS)
Records with an inconclusive call do not appear. Entries that show only a call come without a potency. The source made the active and inactive calls. Calls follow the shape of the dose curve; as a rule, active = well fitted curve in the direction sought with a large enough effect; inconclusive = small, poorly fitted or top-dose-only effect, or another doubt; inactive = no such curve, though single readings can be large; an effect the other way counts as inactive or inconclusive.

Key:
[1] = target: Aldehyde dehydrogenase, mitochondrial (Homo sapiens) (UniProt P05091); assay: qHTS for Inhibitors of the Aldehyde Dehydrogenase Family (ALDH2) Primary screen (AID 2061308); also: nearly all actives have a fitted effect of over 55% in size
[2] = target: Retinaldehyde dehydrogenase 3 (Homo sapiens) (UniProt P47895); assay: qHTS for Inhibitors of the Aldehyde Dehydrogenase Family (ALDH1A3) Primary screen (AID 2061315)

| Structure (SMILES) | Potency [1] | Potency [2] |
| --- | --- | --- |
| COc1cccc(NC(=S)N2CCN(c3ncc(C(F)(F)F)cc3Cl)CC2)n1 | inactive | inactive |
| CCc1ccccc1-c1nc(NCc2ccc(-c3cccnc3)cc2)c2ccccc2n1 | inactive | inactive |
| CC(=O)Nc1ccc(-c2nc3ccccc3s2)cc1 | inactive | inactive |
| NC(=O)c1cccc(-c2noc(-c3ccccc3C(F)(F)F)n2)c1 | inactive | inactive |
| COc1ccc(C2C3=C(N=CN(CCN4CCOCC4)C3N)Oc3ccccc32)cc1OC (configuration not stated) | inactive | inactive |
| O=C(OC/C=C/CSc1nnc(-c2cccc3ccccc23)o1)c1ccc(F)cc1 | inactive | inactive |
| O=C(Nc1nnc(-c2ccncc2)s1)Nc1ccc(Cl)cc1F | inactive | inactive |
| Oc1ccc(CCc2c(F)cccc2F)c2cccnc12 | inactive | inactive |
| CC(Cc1cnccn1)Nc1cnc2c(O)ccc(C(=O)O)c2c1 (configuration not stated) | inactive | inactive |
| CN(C)S(=O)(=O)c1ccc(-c2nc(NCc3ccc(-c4ccnc(C(F)(F)F)c4)cc3)c3ccccc3n2)cc1 | inactive | inactive |
| COc1cccc(C2c3c(ncn(-c4ccccc4C)c3=N)Oc3ccc4ccccc4c32)c1 (configuration not stated) | inactive | inactive |
| CCOC(=O)c1ccoc1-c1ccc2ncnc(N(C)Cc3sccc3C)c2c1 | inactive | inactive |
| Cc1nc(C)c(-c2ccc3ncnc(NCCc4cnc[nH]4)c3c2)s1 | inactive | inactive |
| O=C1CCCC2=C1C1(CCCC1)N=C(Nc1nc3ccccc3n1Cc1ccccc1)N2 | inactive | inactive |
| CCOC(=O)c1c(-c2ccc(OC)cc2)csc1NC(=O)C1CCCO1 (configuration not stated) | inactive | inactive |
| O=C(Nc1nc2cc(C(F)(F)F)ccc2s1)c1ccc(-c2cccc([N+](=O)[O-])c2)o1 | inactive | inactive |
| CNc1oc(-c2cccs2)nc1C#N | inactive | inactive |
| CSc1ccc(-c2cncc(NC(=O)c3cccs3)c2)cc1 | inactive | inactive |
| Cc1cnc(-c2ccccc2C(C)C)nc1NCC1CCN(c2cccnc2)CC1 | inactive | inactive |
| Cn1cccc1CN=C1NC2=C(C(=O)CCC2)C(c2[nH]ncc2Cl)N1 (configuration not stated) | inactive | inactive |
| CC(C)c1ccccc1-c1ncc(F)c(NC2(c3ccc(-c4cccnc4)cc3)CC2)n1 | inactive | inactive |

| Structure (SMILES) | Potency [1] | Potency [2] |
| --- | --- | --- |
| CCCn1c(C)nc2c(NCCCN3CCCCC3C)nc(C)nc21 (configuration not stated) | inactive | inactive |
| Cc1ccc(OCCn2c(CCNC(=O)C3CCCCCC3)nc3ccccc32)cc1 | inactive | inactive |
| O=C(Nc1ccc(F)c(C(F)(F)F)c1)Nc1ccc(-c2ccncc2)s1 | inactive | inactive |
| FC(F)(F)c1ccccc1-c1nc(NCc2ccc(Br)cc2)c2ccccc2n1 | inactive | inactive |
| CCSC1=NS(=O)(=O)c2ccccc21 | inactive | inactive |
| C=CCc1cccc(CNc2ccc(S(=O)(=O)Nc3nccs3)cc2)c1O | inactive | inactive |
| N#CC1=C(Nc2nc3ccccc3o2)OC2=C(C(=O)CCC2)C1c1[nH]ncc1Cl (configuration not stated) | inactive | inactive |
| CCOc1ccc(CCNC(=O)c2cc3ccccc3n2C)cc1OCC | inactive | inactive |
| Nc1ccc2c(c1)C(=O)NS2(=O)=O | inactive | inactive |
| Cc1ccc(-c2cc(C(=O)Nc3ccc(-n4cccn4)cc3)c3ccccc3n2)cc1C | inactive | inactive |
| COc1cc(OC)cc(-c2nnc3n2N=C(c2cc(OC)ccc2OC)CS3)c1 | inactive | inactive |
| Cc1nc(NCc2ccccc2)c2nc(-c3ccccc3)n(CCN(C)C)c2n1 | inactive | inactive |
| O=C(Nc1ccc2ccccc2c1)Nc1nnc(-c2ccc(Cl)cc2Cl)s1 | inactive | inactive |
| Cc1ccc(C(=O)Nc2ccc(S(=O)(=O)Nc3nccs3)cc2)cc1C | inactive | inactive |
| COc1ccc(S(=O)(=O)NC2CCN(C#N)CC2)cc1 | inactive | inactive |
| N#Cc1c(-c2ccc(OCCOCCOCCNC(=O)CCCC[C@@H]3SC[C@@H]4NC(=O)N[C@@H]43)cc2)no[n+]1[O-] | inactive | inactive |
| O=C1CCCC2=C1C1(CCCC1)N=C(Nc1nc3cc(-c4ccccc4)ccc3o1)N2 | inactive | inactive |
| N=c1c2c(ncn1CCN1CCOCC1)Oc1ccc3ccccc3c1C2c1ccccc1 (configuration not stated) | inactive | inactive |
| Cc1sc(NC(=O)Cc2ccc3c(c2)OCO3)nc1-c1ccc2c(c1)CCN2C(=O)c1ccccc1Cl | inactive | inactive |
| O=C(OCC#CCSc1nnc(-c2cccc3ccccc23)o1)c1ccc(OC(F)F)cc1 | inactive | inactive |
